Anaer choline gr – growth inhibitors of anaerobic choline-fed gram-negatives, minimal medium, absorbance; Gram-negative bacterium anaerobic choline minimal medium; stronger effect = lower value; hit rate 0.2% among 55,000; calls only; call rule not given here
Calls only; 0 = inactive; + = active, no number. This is one part of a sample in which hits are shown more often than they occur.

SMILES	Anaer choline gr
CN1CCN(c2nc3ccccc3nc2Cl)CC1	0
Cc1ccc(C)c(Cn2cccc(C(=O)Nc3nc4ccccc4s3)c2=O)c1	0
CCC(=O)N1N=C2C3CCN(CC3)[C@@H]2[C@@H]1c1ccc(Cl)cc1	0
CC(C)[C@@]12OC1C1O[C@]13[C@]1(OC1C[C@@H]1C4=C(CC[C@@]13C)C(=O)OC4)C2O (stereo not given in full)	0
CN1[C@@H]2CC[C@H]1CC(OC1c3ccccc3CCc3ccccc31)C2 (stereo not given in full)	0
Fc1ccc(C(OCCN2CCN(CCCc3ccccc3)CC2)c2ccc(F)cc2)cc1	0
CN1CCc2cccc(Cl)c2CC1	+
O=C1[C@@H]2CCCN2[C@@H](c2cccc(Cl)c2)N1c1ccccn1	0
C=C1[C@@H](C)[C@H]2[C@H](Cc3ccccc3)NC(=O)C23[C@H](OC(C)=O)/C=C/[C@](C)(O)C(=O)[C@@H](C)C/C=C/[C@H]3[C@@H]1O (stereo not given in full)	0
CN1C2CCC1CC(OC(c1ccc(F)cc1)c1ccc(F)cc1)C2 (stereo not given)	+

Assay outcomes (PubChem)
